This is part of a sample that, as a whole, favours compounds with a hit. Of some 79,000 tested, about 15% had one in any assay. The source made the active and inactive calls. Rule as the data show it: active = growth inhibition above about 70%; inactive = the rest.
Legend:
[1] = NCI Yeast Anticancer Drug Screen. Data for the rad52 strain (AID 147);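 also: 0% = growth of vehicle-treated control cultures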; settings: S. cerevisiae rad52 mutant growth inhibition, stronger effect = higher value
Outline: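 DNA repair-defective yeast; compound exposure; growth scored against vehicle controls.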

[2] = NCI Yeast Anticancer Drug Screen. Data for the wt1 strain (AID 149);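 also: 0% = growth of vehicle-treated wt1 cultures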; settings: S. cerevisiae wt1 strain (SPY 50644) growth inhibition, stronger effect = higher value
Outline: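 wt1 strain grown with compound or vehicle; inhibition taken from the growth difference.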

[3] = NCI Yeast Anticancer Drug Screen. Data for the rad50EPP+ strain (AID 151);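 also: 0% = growth of vehicle-treated control cultures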; settings: S. cerevisiae rad50 mutant strain, stronger effect = higher value
Outline: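 rad50EPP+ yeast treated with test compounds. Readout: growth vs vehicle control.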

[4] = NCI Yeast Anticancer Drug Screen. Data for the mgt1 strain (AID 153); settings: S. cerevisiae mgt1 mutant growth inhibition, stronger effect = higher value
Outline: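 Growth inhibition relative to vehicle controls was scored for the mgt1 yeast strain after compound exposure.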

[5] = NCI Yeast Anticancer Drug Screen. Data for the rad50 strain (AID 155);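 also: 0% = growth of vehicle-only cultures of the same strain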; settings: S. cerevisiae rad50 strain growth inhibition, stronger effect = higher value
Outline: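 DNA repair mutant yeast, compound exposure, growth read-out; inhibition is taken relative to vehicle.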

[6] = NCI Yeast Anticancer Drug Screen. Data for the mec2-1 strain (AID 157); settings: S. cerevisiae mec2-1 strain, stronger effect = higher value
Outline: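 Growth inhibition is read against vehicle-treated controls after compound exposure of the mec2-1 yeast strain, which is defective in DNA damage repair or cell cycle control.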

[7] = NCI Yeast Anticancer Drug Screen. Data for the rad14 strain (AID 159);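 also: 0% = growth of vehicle-treated control cultures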; settings: S. cerevisiae rad14 strain growth inhibition, stronger effect = higher value
Outline: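 DNA repair-defective yeast, compound-exposed; % growth inhibition derived by comparison with vehicle-treated controls.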

[8] = NCI Yeast Anticancer Drug Screen. Data for the sgs1 mgt1 strain (AID 161);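 also: 0% = growth of cultures given vehicle only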; settings: S. cerevisiae sgs1 mgt1 strain, stronger effect = higher value
Outline: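 Percent growth inhibition was derived by comparing compound-exposed mutant yeast with vehicle-exposed cultures. The strain carries alterations in DNA damage repair.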

[9] = NCI Yeast Anticancer Drug Screen. Data for the cln2 rad14 strain (AID 165);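 also: 0% = growth equal to vehicle treated cultures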; settings: S. cerevisiae cln2 rad14 strain, stronger effect = higher value
Outline: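 Growth inhibition, relative to vehicle-treated controls, is the read-out. The test organism is a yeast strain with defined genetic alterations, cln2 rad14.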

[10] = NCI Yeast Anticancer Drug Screen. Data for the bub3 strain (AID 167); settings: S. cerevisiae bub3 mutant strain, stronger effect = higher value
Outline: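 In this screen, a yeast mutant lacking normal mitotic checkpoint function is challenged with compound. Relative growth versus vehicle gives the inhibition value.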

[11] = NCI Yeast Anticancer Drug Screen. Data for the wt2 strain (AID 169);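 also: 0% = growth of vehicle-treated yeast cultures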; settings: S. cerevisiae wt2 strain growth inhibition, stronger effect = higher value
Outline: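 Compound exposure of yeast; growth compared with vehicle controls; inhibition reported.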

[12] = NCI Yeast Anticancer Drug Screen. Data for the mlh1 strain (AID 171);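 also: 0% = growth of vehicle-treated control cultures of the same strain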; settings: S. cerevisiae mlh1 strain growth inhibition, stronger effect = higher value
Outline: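 Compounds are applied to a genetically altered yeast strain, and its growth is compared with that of vehicle-treated cultures to give percent inhibition.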

[13] = NCI Yeast Anticancer Drug Screen. Data for the sgs1 strain (AID 173);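 also: 0% = growth of vehicle-only control cultures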; settings: S. cerevisiae sgs1 mutant, stronger effect = higher value
Outline: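 Compounds applied to genetically altered yeast; growth compared with vehicle-treated cultures to give % inhibition.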

[14] = NCI Yeast Anticancer Drug Screen. Data for the mlh1 rad18 strain (AID 175); settings: S. cerevisiae mlh1 rad18 strain growth inhibition, stronger effect = higher value
Outline: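 Cells of a genetically altered yeast strain, deficient in DNA damage repair, were treated with compound. Their growth was then compared with that of vehicle-treated cultures to give inhibition.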

[15] = NCI Yeast Anticancer Drug Screen. Data for the rad18 strain (AID 177); settings: S. cerevisiae rad18 mutant growth inhibition, stronger effect = higher value
Outline: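 Compounds are applied to a repair-deficient yeast strain, and growth is compared with that of vehicle-treated cultures to give percent inhibition.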

[16] = NCI Yeast Anticancer Drug Screen. Data for the CLN2oe strain (AID 163);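 also: 0% = growth of vehicle-only control cultures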; settings: S. cerevisiae CLN2oe strain, stronger effect = higher value
Outline: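 Compound-treated yeast; growth vs vehicle ctrl = % inhibition. Genetically altered strain (cell-cycle control).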

[17] = at 5.0 µM (retest, dose inferred, filed as 0.5)
[18] = at 50.0 µM (retest, dose inferred, filed as 5.0)

Measured: growth inhibition

O=C1c2c(O)cccc2-c2nn(CCNCCO)c3ccc(NCCNCCO)c1c23
inactive: [1]; at 1.2 µM 17% | [1]; at 3.7 µM 43% | [2]; at 1.2 µM 8% | [2]; at 3.7 µM -2% | [2]; at 11.0 µM 11% | [2]; at 33.0 µM 2% | [2]; at 100.0 µM -4% | [3]; at 1.2 µM 15% | [3]; at 3.7 µM 19% | [3]; at 11.0 µM 39% | [3]; at 33.0 µM 54% | [4]; at 1.2 µM 16% | [4]; at 3.7 µM 11% | [4]; at 11.0 µM -3% | [4]; at 33.0 µM -10% | [4]; at 100.0 µM 2% | [5]; at 1.2 µM 26% | [5]; at 3.7 µM 42% | [5]; [17] 27% | [6]; at 1.2 µM 42% | [6]; at 3.7 µM 29% | [6]; [17] -25% | [6]; at 11.0 µM 40% | [6]; at 33.0 µM 10% | [6]; [18] -14% | [6]; at 50.0 µM 20.4% | [6]; at 100.0 µM 39% | [7]; at 1.2 µM -3% | [7]; at 3.7 µM -2% | [7]; at 11.0 µM -21% | [7]; at 33.0 µM -13% | [7]; at 100.0 µM 2% | [8]; [17] 1% | [8]; [18] -2% | [8]; at 50.0 µM 7% | [9]; [17] 26% | [9]; [18] 14% | [9]; at 50.0 µM -7.2% | [10]; at 1.2 µM 1% | [10]; at 3.7 µM -9% | [10]; [17] -24% | [10]; at 11.0 µM -15% | [10]; at 33.0 µM -30% | [10]; [18] -13% | [10]; at 50.0 µM -19.2% | [10]; at 100.0 µM -26% | [11]; at 1.2 µM -46% | [11]; at 3.7 µM -27% | [11]; at 11.0 µM -41% | [11]; at 33.0 µM -53% | [11]; at 100.0 µM -42% | [12]; at 1.2 µM 29% | [12]; at 3.7 µM 7% | [12]; at 11.0 µM 15% | [12]; at 33.0 µM 13% | [12]; at 100.0 µM 21% | [13]; at 1.2 µM 7% | [13]; at 3.7 µM 5% | [13]; at 11.0 µM 7% | [13]; at 33.0 µM 11% | [13]; at 100.0 µM 28% | [14]; [17] -6% | [14]; [18] -7% | [15]; at 1.2 µM 13% | [15]; at 3.7 µM 15% | [15]; at 11.0 µM -2% | [15]; at 33.0 µM 9% | [15]; at 100.0 µM 0%
active: [1]; at 11.0 µM 73% | [1]; at 33.0 µM 81% | [1]; at 100.0 µM 87% | [3]; at 100.0 µM 77% | [5]; at 11.0 µM 74% | [5]; at 33.0 µM 85% | [5]; [18] 79% | [5]; at 50.0 µM 76.9% | [5]; at 100.0 µM 87%

Nc1ccc(S(=O)(=O)Nc2ccc(Nc3c4ccccc4nc4ccccc34)cc2)cc1
inactive: [1]; at 1.2 µM 21% | [1]; at 3.7 µM 69% | [2]; at 1.2 µM 2% | [2]; at 3.7 µM 19% | [2]; at 11.0 µM 18% | [2]; at 33.0 µM 18% | [2]; at 100.0 µM 43% | [3]; at 1.2 µM 8% | [3]; at 3.7 µM 56% | [4]; at 1.2 µM 4% | [4]; at 3.7 µM 4% | [4]; at 11.0 µM 3% | [4]; at 33.0 µM 13% | [4]; at 100.0 µM 50% | [5]; at 1.2 µM 22% | [5]; at 3.7 µM 66% | [5]; [17] 59% | [6]; at 1.2 µM 0% | [6]; at 3.7 µM 11% | [6]; [17] -24% | [6]; at 11.0 µM 6% | [6]; at 33.0 µM 19% | [6]; [18] 31% | [6]; at 50.0 µM 57.4% | [8]; [17] -7% | [8]; [18] 19% | [8]; at 50.0 µM 21% | [16]; at 1.2 µM -29% | [16]; at 3.7 µM -5% | [16]; at 11.0 µM -15% | [16]; at 33.0 µM 4% | [16]; at 100.0 µM 33% | [9]; [17] -3% | [9]; [18] 7% | [9]; at 50.0 µM 13.8% | [10]; at 1.2 µM 8% | [10]; at 3.7 µM 31% | [10]; [17] -18% | [10]; at 11.0 µM 15% | [10]; at 33.0 µM 4% | [10]; [18] -4% | [10]; at 50.0 µM -22.1% | [10]; at 100.0 µM 39% | [11]; at 1.2 µM -42% | [11]; at 3.7 µM -39% | [11]; at 11.0 µM -38% | [11]; at 33.0 µM -30% | [11]; at 100.0 µM 60% | [12]; at 1.2 µM 4% | [12]; at 3.7 µM 24% | [12]; at 11.0 µM 23% | [12]; at 33.0 µM 24% | [12]; at 100.0 µM 60% | [13]; at 1.2 µM 8% | [13]; at 3.7 µM 17% | [13]; at 11.0 µM 24% | [13]; at 33.0 µM 43% | [14]; [17] 0% | [14]; [18] 19%
active: [1]; at 11.0 µM 88% | [1]; at 33.0 µM 93% | [1]; at 100.0 µM 95% | [3]; at 11.0 µM 77% | [3]; at 33.0 µM 76% | [3]; at 100.0 µM 79% | [5]; at 11.0 µM 86% | [5]; at 33.0 µM 93% | [5]; [18] 87% | [5]; at 50.0 µM 79.1% | [5]; at 100.0 µM 94% | [6]; at 100.0 µM 77% | [13]; at 100.0 µM 79%
